Results filed as inconclusive are left out. Unless noted, the call rests on the fitted dose curve; in most records, active means well fitted curve in either direction with a large enough effect (not every such curve was filed as active); inconclusive means small, poorly fitted or top-dose-only effect, or another doubt; inactive means flat fitted curve, though single readings scatter.
Assays:
[1] = AP1 Signaling Pathway (AID 357); conditions: ME-180 AP-1-bla reporter, EGF-induced, beta-lactamase ratio, 5 h; at 17.2 µM (top of the series) unless noted;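 further: ME-180 reporter cells stimulated with EGF at its EC50 level; on the % scale 0 is the no-effect control and ±100 the full control effect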
Outline: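 Read-out was the 460nm/530nm emission ratio (excitation 405nm) after CCF4 loading for 2.5 hours at room temperature. Cells carried an AP-1-driven beta-lactamase reporter, were stimulated with EC50 EGF plus compound for 5 hours, and AC50 values came from titrations.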

[2] = NFAT Signaling Pathway (AID 444); conditions: Jurkat NFAT-bla M1, carbachol, beta-lactamase ratio, 5 h; at 17.2 µM (top of the series) unless noted;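 further: carbachol stimulus at about its EC50 of 1 µM final; on the % scale 0 is the no-effect control and ±100 the full control effect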
Outline: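 Jurkat cells carrying an NFAT-driven β-lactamase reporter and co-transfected muscarinic M1 receptor were treated with compound plus carbachol (1 uM final, an EC50 level) for 5 h at 37 °C. CCF4 loading followed for 1 h at RT; 460/530 nm ratio gave %activity.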

[3] = Stat Signaling Pathway (AID 446); conditions: ME-180 SIE beta-lactamase reporter, IL-6 stimulated, 5 h; at 17.2 µM (top of the series) unless noted;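 further: ME-180 cervical cancer cells given 40 pM IL-6 alongside compound; SIE-controlled beta-lactamase reporter measured as 460/530 nm FRET emission ratio; on the % scale 0 is the no-effect control and ±100 the full control effect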
Outline: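 Reporter line: ME-180 cervical carcinoma, SIE-beta-lactamase. Treatment: compound with 40 pM IL-6, 5 hrs, 37 C, in low-serum OPTI-MEM with 10 mM HEPES pH 7.3. Detection: 460/530 nm fluorescence.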

[4] = molecular target: Glucocorticoid receptor (Homo sapiens) (UniProt P04150); test: GR-GFP Redistribution (AID 450;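 active means compounds whose dose series gives a full or clear partial fitted curve of increased nuclear translocation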; further: potency means the concentration at half of the fitted maximal effect)
Chain of Glucocorticoid receptor (Homo sapiens) (P04150 whole entry, looked up): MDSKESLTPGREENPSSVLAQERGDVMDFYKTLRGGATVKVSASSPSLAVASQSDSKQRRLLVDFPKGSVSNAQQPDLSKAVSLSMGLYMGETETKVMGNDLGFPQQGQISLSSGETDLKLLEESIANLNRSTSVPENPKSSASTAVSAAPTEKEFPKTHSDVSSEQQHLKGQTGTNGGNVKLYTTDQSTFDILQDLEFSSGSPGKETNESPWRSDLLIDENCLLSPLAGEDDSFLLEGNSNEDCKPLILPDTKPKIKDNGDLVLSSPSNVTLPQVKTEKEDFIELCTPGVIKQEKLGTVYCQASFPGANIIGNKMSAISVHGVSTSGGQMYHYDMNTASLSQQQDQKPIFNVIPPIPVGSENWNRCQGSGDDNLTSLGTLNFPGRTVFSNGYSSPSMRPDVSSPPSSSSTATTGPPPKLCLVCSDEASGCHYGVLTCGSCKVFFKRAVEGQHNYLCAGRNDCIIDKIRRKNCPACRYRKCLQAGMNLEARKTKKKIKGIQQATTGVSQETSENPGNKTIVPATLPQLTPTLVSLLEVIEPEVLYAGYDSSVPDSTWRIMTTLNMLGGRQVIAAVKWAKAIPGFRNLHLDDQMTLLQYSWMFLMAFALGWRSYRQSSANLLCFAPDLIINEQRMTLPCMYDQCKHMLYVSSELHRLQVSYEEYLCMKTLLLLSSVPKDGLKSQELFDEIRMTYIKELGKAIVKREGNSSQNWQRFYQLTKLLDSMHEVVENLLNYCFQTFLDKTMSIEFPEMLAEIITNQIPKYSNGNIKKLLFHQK

Cc1ccc(NC(=O)CSc2nnc(-c3ccco3)c(-c3ccco3)n2)cc1
inactive: activity change, negative = inhibition [1] 0.107% | activity change, negative = inhibition [2] -24.9% | activity, negative = inhibition [3] -23.9% | Potency [4] > 20.6 µM

Oc1oc(-c2ccccc2)nc1C=NCc1ccncc1
inactive: activity change, negative = inhibition [1] 1.8% | activity change, negative = inhibition [2] -8.61% | activity, negative = inhibition [3] 22.7% | Potency [4] > 20.6 µM

COc1ccc(OC)c(C2C(C(=O)c3ccco3)=C(O)C(=O)N2CCCN2CCOCC2)c1 (stereo not given)
inactive: activity change, negative = inhibition [1] 11.5% | activity change, negative = inhibition [2] 0.311% | activity, negative = inhibition [3] -6.98% | Potency [4] > 20.6 µM

COC(=O)c1[nH]c(C)c(/C(O)=C2\C(=O)C(=O)N(CCN3CCOCC3)C2c2cccnc2)c1C (stereo not given)
inactive: activity change, negative = inhibition [1] 0.561% | activity change, negative = inhibition [2] -7.81% | activity, negative = inhibition [3] 2.79% | Potency [4] > 20.6 µM

CCCCCOc1ccccc1C(=O)NCC(=O)O
inactive: activity change, negative = inhibition [1] 1.59% | activity change, negative = inhibition [2] 0.449% | activity, negative = inhibition [3] 9.43% | Potency [4] > 20.6 µM

CC(C)CC(=O)Nc1ncnc2c1C(=O)CC(C)(C)C2
inactive: activity change, negative = inhibition [1] 1.69% | activity change, negative = inhibition [2] -2.65% | activity, negative = inhibition [3] 14.7% | Potency [4] > 20.6 µM

CCCCCC(=O)N1CC2(C)CN(C(=O)CCCCC)CC(C)(C1)C2=O
inactive: activity change, negative = inhibition [1] 4.08% | activity change, negative = inhibition [2] -13.6% | activity, negative = inhibition [3] 5.3% | Potency [4] > 20.6 µM

CC(C)c1nc(N2CCOCC2)c(C#N)c2c1CCC2
inactive: activity change, negative = inhibition [1] -24.1% | activity change, negative = inhibition [2] -23.6% | activity, negative = inhibition [3] -8.37% | Potency [4] > 20.6 µM

COc1cccc(N2CCN(C3CC(=O)N(c4cccc(Cl)c4)C3=O)CC2)c1 (stereo not given)
inactive: activity change, negative = inhibition [1] -3.08% | activity change, negative = inhibition [2] 12.6% | activity, negative = inhibition [3] -13.6% | Potency [4] > 20.6 µM

COc1ccccc1N(O)C1CC(=O)N(c2ccc(F)cc2)C1=O (stereo not given)
inactive: activity change, negative = inhibition [1] -0.204% | activity change, negative = inhibition [2] -3.85% | activity, negative = inhibition [3] 1.38% | Potency [4] > 20.6 µM

COC(=O)c1ccccc1NC(=O)C1COc2ccccc2O1 (stereo not given)
inactive: activity change, negative = inhibition [1] -7.17% | activity change, negative = inhibition [2] -19.3% | activity, negative = inhibition [3] 2.58% | Potency [4] > 20.6 µM

O=C1c2ccccc2C(=O)N1CCN1CCc2ccccc21
inactive: activity change, negative = inhibition [1] -29% | activity change, negative = inhibition [2] 1.23% | activity, negative = inhibition [3] -3.43% | Potency [4] > 20.6 µM

O=C1CCC(=O)N1CNc1ccccn1
inactive: activity change, negative = inhibition [1] 10.7% | activity change, negative = inhibition [2] -7.64% | activity, negative = inhibition [3] 15.6% | Potency [4] > 20.6 µM

CCCOc1ccc(/C(O)=C2/C(=O)C(=O)N(CCN(C)C)C2c2ccc(OC)c(OC)c2)cc1 (stereo not given)
inactive: activity change, negative = inhibition [1] -7.95% | activity change, negative = inhibition [2] 5.84% | activity, negative = inhibition [3] -1.07% | Potency [4] > 20.6 µM

CCC(NC(=O)NC1=NCCS1)(C(F)(F)F)C(F)(F)F
inactive: activity change, negative = inhibition [1] 8.03% | activity change, negative = inhibition [2] -10% | activity, negative = inhibition [3] 15.4% | Potency [4] > 20.6 µM

COc1cc(OC)cc(C(=O)N2CCC(N3CCN(c4ccccc4)CC3)CC2)c1
inactive: activity change, negative = inhibition [1] 5.25% | activity change, negative = inhibition [2] -4.18% | activity, negative = inhibition [3] 4.25% | Potency [4] > 20.6 µM

COc1cc(=O)[nH]c(=O)n1CC(=O)c1ccccc1
inactive: activity change, negative = inhibition [1] 1.4% | activity change, negative = inhibition [2] 3.25% | activity, negative = inhibition [3] 5.97% | Potency [4] > 20.6 µM

CC(C)(C)NC(=O)CSc1nsc(SCC(=O)NC(C)(C)C)c1C#N
inactive: activity change, negative = inhibition [1] -5.49% | activity change, negative = inhibition [2] -10.2% | activity, negative = inhibition [3] 3.19% | Potency [4] > 20.6 µM

Cc1cccc(N(CC(O)CN(C)C)S(=O)(=O)c2ccccc2)c1 (stereo not given)
inactive: activity change, negative = inhibition [1] -9.68% | activity change, negative = inhibition [2] -3.01% | activity, negative = inhibition [3] 3.62% | Potency [4] > 20.6 µM

O=C1C2ON(c3ccccc3)C(c3cccnc3)C2C(=O)N1c1ccccc1 (stereo not given)
inactive: activity change, negative = inhibition [1] -5.35% | activity change, negative = inhibition [2] -5.72% | activity, negative = inhibition [3] 1.24% | Potency [4] > 20.6 µM

CCOC(=O)CNS(=O)(=O)c1cc(-c2nn(C)c(=O)c3ccccc23)ccc1C
inactive: activity change, negative = inhibition [1] 7.12% | activity change, negative = inhibition [2] -12.6% | activity, negative = inhibition [3] -5.95% | Potency [4] > 20.6 µM

O=c1c2c3c(sc2n2cnnc2n1C1CCCCC1)CCC3
inactive: activity change, negative = inhibition [1] -5.1% | activity change, negative = inhibition [2] -1.53% | activity, negative = inhibition [3] 22.2% | Potency [4] > 20.6 µM

CN(C)C(CN1C(=O)C2CC=CCC2C1=O)c1cn(C)c2ccccc12 (stereo not given)
inactive: activity change, negative = inhibition [1] 10.2% | activity change, negative = inhibition [2] 4.1% | activity, negative = inhibition [3] -3.79% | Potency [4] > 20.6 µM

Cc1ccc(N(Cc2cc3ccccc3[nH]c2=O)C(=O)c2ccco2)c(C)c1
inactive: activity change, negative = inhibition [1] -26.3% | activity change, negative = inhibition [2] 25.5% | activity, negative = inhibition [3] -13% | Potency [4] > 20.6 µM

CC(=O)c1c(N)nc2n(c1=O)CCCCC2
inactive: activity change, negative = inhibition [1] -12.6% | activity change, negative = inhibition [2] -9.74% | activity, negative = inhibition [3] 9.48% | Potency [4] > 20.6 µM

Reference: PubChem BioAssay (NCATS)
